From PubChem BioAssay
Pol eta inh – DNA polymerase eta (human) inhibition; 390,000 tested, 1.2% active; Potency, µM (highest dose often 114 µM), usual class: inhibitors; Q9Y253; recombinant Pol eta, fluorescent DNA replication assay; AID 588591
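Fluorescent replication assay: 50 nM final substrate added after a 15 min room-temperature compound preincubation with 10 nM enzyme. Signal taken at 0 min and again at 10 min.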
Pol beta inh – blocks human DNA polymerase beta activity | 340,000 tested, 1.3% active | Potency, µM (titrated, usually from 114 µM), hits mostly inhibitors | Pol beta primer extension/strand displacement, fluorescence kinetic
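Human Pol beta at 10 nM; strand-displacement substrate 50 nM final. Compound exposure 15 min at room temperature before start, reaction 10 min at room temperature.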
Pol kappa inh – DNA polymerase kappa (human) inhibition; Q9UBT6; 400,000 tested, 0.53% active; Potency, µM (doses to about 107 µM), usual class: inhibitors; purified Pol kappa, fluorescent DNA synthesis assay, 10 min
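Here, compound and 10 nM enzyme are combined for 15 min at room temperature; adding 50 nM substrate (final) starts DNA synthesis, tracked by fluorescence at 0 and 10 min against buffer-only wells.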
Pol iota inh – DNA polymerase iota (human) inhibition; Q9UNA4; Pol iota fluorescent replication assay, 10 min; Potency, µM (doses to about 115 µM), most hits filed as inhibitors; 390,000 tested, 1% active; AID 588590
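Fluorescent replication assay read twice, at 0 min and 10 min after adding 50 nM (final) substrate. Enzyme (10 nM) and compounds were first incubated 15 min at room temperature; enzyme-free buffer wells were negative controls.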
FEN1 inh – inhibitors of human flap endonuclease 1; P39748; Recombinant FEN1 flap cleavage, fluorescence, 15 min; Potency, µM (highest dose often 114 µM), most hits filed as inhibitors; 390,000 tested, 0.35% active; AID 588795; also: nearly all actives have a fitted effect of over 65% in size
Target sequence (P39748 whole entry, looked up): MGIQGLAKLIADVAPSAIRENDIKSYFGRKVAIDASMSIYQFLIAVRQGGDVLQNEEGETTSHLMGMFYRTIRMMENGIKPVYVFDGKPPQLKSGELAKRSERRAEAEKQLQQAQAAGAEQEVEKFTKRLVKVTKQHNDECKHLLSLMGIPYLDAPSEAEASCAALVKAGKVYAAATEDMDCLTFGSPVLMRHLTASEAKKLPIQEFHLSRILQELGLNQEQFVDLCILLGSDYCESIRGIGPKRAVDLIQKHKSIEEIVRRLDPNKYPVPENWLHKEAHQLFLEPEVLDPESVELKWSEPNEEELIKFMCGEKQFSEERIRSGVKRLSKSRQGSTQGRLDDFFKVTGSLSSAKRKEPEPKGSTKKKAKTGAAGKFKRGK
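Compounds are tested as a concentration series against 10 nM FEN1; after a 15 min room-temperature preincubation, 50 nM substrate starts cleavage, with plate reads at 0 and 15 min. Normalized responses are fitted by a Hill equation.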
WRN inhibitor – blocks human WRN helicase; WRN helicase unwinding, fluorescent forked duplex, kinetic; Potency, µM (series often up to 114 µM), most hits filed as inhibitors; 360,000 tested, 0.46% active; AID 651768; also: nearly all actives have a fitted effect of over 55% in size
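Fluorescence dequenching readout, ex 525 nm/em 598 nm, kinetic mode: forked duplex DNA (100 nM final) with adjacent fluorophore and quencher unwound by WRN (20 nM final) with 2 mM ATP. Compound preincubation 15 min, room temperature.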
Hits are given with their value; . = inactive; ? = inconclusive; / = no result given; ! = repeats disagree; [ ] = another dose, or the depositor's remark. Compounds with a hit are over-represented: about 2.4% of the library has one in this group of screens. Calls follow the shape of the dose curve; as a rule, active = well fitted curve in the direction sought with a large enough effect; inconclusive = small, poorly fitted or top-dose-only effect, or another doubt; inactive = no such curve, though single readings can be large; an effect the other way counts as inactive or inconclusive.

SMILES	Pol eta inh	Pol beta inh	Pol kappa inh	Pol iota inh	FEN1 inh	WRN inhibitor
COc1ccc(/C=C2\SC(=S)N(NS(=O)(=O)c3ccccc3)C2=O)c(OC)c1	?	.	.	.	.	.[11.6 µM]
NC(=NCc1ccc2c(c1)OCO2)NC(=O)c1ccccc1	79µM	.	.	.	.	?
Oc1cccc2ccc[n+](CC(O)CBr)c12 (stereo unspecified)	/	/	.	.	.	/
COc1ccccc1CCNC(=O)C(=O)NCC(c1cccs1)S(=O)(=O)c1ccc(C)cc1 (stereo unspecified)	.	.	.	.	.	/
C/C(=N\OCC(=O)OCC(=O)NCc1ccccc1)c1ccc2c(c1)OCO2	20µM	/	?	40µM	.	?
O=C(CN1C(=O)NC2(CCOc3ccccc32)C1=O)c1ccc[nH]1 (stereo unspecified)	?	/	.	39.8µM	.	.
Cc1ccc(/C=c2/sc3nnc(-c4ccccc4Cl)n3c2=O)o1	14µM	40µM	.	?	.	?
O=C(Nc1cccc(C2=NCCN2)c1)Nc1cccc(C2=NCCN2)c1	22µM	/	7.5µM	.	.	.
Cc1ccccc1NC(=O)Cc1nc(COC(=O)c2ccc(NC(N)=O)cc2)cs1	?	/	.	.	.	.
Cc1ccc(S(=O)(=O)NCCc2sc3nc(-c4ccccc4)nn3c2C)cc1C	.	.	.	.	.	/
ON=Cc1cccn1-c1ccccc1	.	.	.	.	.	.
Cc1ccc(CNC(=O)C2CCC(CNS(=O)(=O)c3ccc(C)cc3)CC2)cc1 (stereo unspecified)	.	.	.	.	.	/
O=C(Nc1c(C(=O)Nc2cccc(F)c2)oc2ccccc12)c1cc2ccccc2o1	.	.	.	.	.	/
CN(C(=O)COC(=O)c1ccccc1OCC(=O)Nc1ccc(Br)cc1)c1ccccc1	/	/	.	.	.	/
CCc1c(C)c2cc3c(c(C)c2oc1=O)OCN(CCc1ccccc1F)C3	.	.	.	.	.	/
COc1cccc(/C=C2/NC(=O)N(CC(=O)Nc3ccc(C)cc3)C2=O)c1OCc1cccc(C(=O)O)c1	?	50µM	79µM	?	?	?
CC(C)(C)OC(=O)N1CCC(c2c(C(=O)NCCN3CCOCC3)cnn2-c2ccccc2)CC1	.	.	.	.	.	/
CN(C)c1ccc(C(=O)c2ccccc2C(=O)O)c(O)c1	.	.	.	.	.	.
COc1ccc(OC)c(NC(=O)CSc2nc3[nH]c(=O)[nH]c(=O)c3s2)c1	50.1µM	/	.	?	?	.
Clc1ccccc1-c1nnc(-c2ccccc2CNc2ccc(Br)cc2)o1	.	.	.	.	.	/
Cc1cc(Nc2ccccc2Cl)n2nc(-c3ccco3)nc2n1	.	.	.	.	.	/
Cc1ccc(Nc2cc(C(=O)NCc3cccs3)c3ccccc3n2)c(C)c1	.	.	.	.	.	/
CC(C)(C)n1ncc2c(=O)n(Cc3c(F)cc(Cl)cc3F)cnc21	/	/	.	.	.	/
Oc1cc(Nc2ccccc2)cc2cccnc12	.	/	.	.	.	/
Cc1ccc(C2NC(=S)N3C(c4ccc(C)cc4)NC(=S)N23)cc1 (stereo unspecified)	.	/	/	/	/	.
SMILES	Pol eta inh	Pol beta inh	Pol kappa inh	Pol iota inh	FEN1 inh	WRN inhibitor
CCOc1cccc(NC(=O)Cc2cccs2)c1	.	.	.	.	.	.
O=C(c1ccc(Cl)c(S(=O)(=O)Nc2ccccc2C(=O)N2CCc3ccccc3C2)c1)N1CCc2ccccc2C1	40µM	.	.	.	.	.[11.6 µM]
CN(Cc1ccccc1)C(=O)COC(=O)/C=C/c1ccco1	?	14.1µM	?	?	.	.
CCOC(=O)CN1C(=O)S/C(=C/c2ccc(C)o2)C1=O	.	.	.	.	.	.
O=C1CS/C(=N/N=C/c2ccccc2)N1c1ccc(O)cc1	.	.	.	.	.	.
CCN(C(=O)C1CCN(S(=O)(=O)c2cc(Br)cc3c2N(C(C)=O)CC3)CC1)c1cccc(C)c1	.	.	.	.	.	/
Cc1nn(CC(=O)NCCc2ccccc2)c(=O)c2nn(-c3ccccc3)c(C)c12	.	.	.	?	.	/
Cc1c(Cl)cccc1NC(=O)CSc1ncc(S(=O)(=O)c2ccc(C(C)C)cc2)c(=O)[nH]1	.	.	.	?	.	/
CC[N+]1(C)CCC(O)(/C=C/c2ccccc2)C(C(=O)/C=C/c2ccccc2)C1 (stereo unspecified)	?	/	.	?	.	11µM
O=[N+]([O-])c1ccccc1S(=O)(=O)Nc1ccc(-c2ccc(N3CCCC3)nn2)cc1	20µM	/	.	?	.	.[11.6 µM]
CSCCC(C(=O)OC1CCOC1=O)N1C(=O)c2ccccc2C1=O (stereo unspecified)	35µM	.	?	?	.	?
Nc1cc(-c2ccncc2)c[nH]c1=O	?	.	.	10µM	.	.
O=C(CSc1nc2c(cnn2-c2ccc(F)cc2)c(=O)[nH]1)Nc1ccccc1C(F)(F)F	.	7.9µM	.	?	.	/
Cc1nnc2ccc(-c3cccc(NC(=O)Cc4cccs4)c3)nn12	?	13µM	?	35µM	.	.[11.6 µM]
COC(=O)C[C@H](NC(=O)[C@H](C)NC(=O)[C@@H](NC(=O)OCc1ccccc1)C(C)C)C(=O)CF	/	/	.[19.4 µM]	/	/	/
CC(C)CC(=O)Nc1ccc(-c2nnn(CC(=O)NCc3ccco3)n2)cc1	.	?	.	79µM	.	.[11.6 µM]
Cc1ccc2[nH]c3nc(N/N=C/c4cccc(O)c4)nnc3c2c1	.	5µM	.	?	.	.
CCc1ccccc1NC(=O)Cn1c(=O)n(CCCS(=O)(=O)C2CCCCC2)c(=O)c2ccccc21	.	.	.	.	.	/
O=C1CCCC(O)=C1N=Nc1ccc2c(c1)OCO2	.	.	.	.	.	.
CCC(=O)Nc1cccc(NC(C)=O)c1	/	22µM	/	/	/	/
O=C1C=C(O)CC(c2ccc(Cl)cc2)C1 (stereo unspecified)	?	50µM	.	.	.	.
O=C(C[n+]1ccc(CCSc2ccc(F)cc2)cc1)c1ccccc1	.	.	.	.	40µM	40µM
CC(NC(=O)CSc1n[nH]c(-c2ccccc2Cl)n1)c1nc2ccccc2[nH]1 (stereo unspecified)	.	.	.	.	.	/
